Test results: PMC7819943, “Rice protein-binding microarrays: a tool to detect cis-acting elements near promoter regions in rice”
Whole data set: some 39,000 sequences, median “fluorescence intensity (a.u.)” near 4,300, cut for the highest 2% near 39,000. Only a selection was taken, and the highest values are over-represented in it overall.

target: T1, OsSMF1 (Oryza sativa, UniProt Q6ZLB0 1-436); test: protein-binding microarray (RPBM); PBS, 2% BSA, 51.3 ng/ul salmon testes DNA, 50 uM zinc acetate, 200 nM TF, 25 C, 1 h; high values mean tight binding; details: protein: recombinant; tags: N-terminal polyhistidine and DsRed monomer fusion (pET32a); chain copies: 2; label: CyDye5-dUTP incorporated in the synthesized complementary strand; 3' TTTTT single-stranded linker to array surface; dsDNA, one strand shown
T1 sequence: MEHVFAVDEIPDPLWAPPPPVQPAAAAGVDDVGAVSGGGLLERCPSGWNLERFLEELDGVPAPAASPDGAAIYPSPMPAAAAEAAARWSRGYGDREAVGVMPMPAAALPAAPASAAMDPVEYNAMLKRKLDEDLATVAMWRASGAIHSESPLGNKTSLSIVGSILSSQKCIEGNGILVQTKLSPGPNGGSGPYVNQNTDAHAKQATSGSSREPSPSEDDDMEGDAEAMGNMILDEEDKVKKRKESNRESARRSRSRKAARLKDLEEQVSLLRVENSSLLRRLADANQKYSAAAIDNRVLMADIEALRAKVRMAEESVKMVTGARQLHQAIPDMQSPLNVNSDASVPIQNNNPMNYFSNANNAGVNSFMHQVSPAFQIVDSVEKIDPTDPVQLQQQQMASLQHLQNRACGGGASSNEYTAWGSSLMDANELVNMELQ
Outline: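 The binding signal is fluorescence intensity per array feature (arbitrary units). Readings came from an Axon 4000B scanner after a washed, 2% BSA-blocked, double-stranded custom Agilent array had been incubated for 1 h at 25 °C with 200 nM protein and 50 µM zinc acetate. The protein was a Ni–NTA-purified transcription factor fused N-terminally to polyhistidine and DsRed, expressed in E. coli BL21-CodonPlus.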

| Sequence | binding signal |
| --- | --- |
| GAGGGGTTACGCGTTAGGCGCTGCCACGTGTATCGATCGGCGGAGTCACCTAGTGCAG | 21900 fluorescence intensity (a.u.) |
| GGCCTTGCCACGAGCCCACGAGAGGTTTGGTTGATGGGCCCGGAGTCACCTAGTGCAG | 46500 fluorescence intensity (a.u.) |
| GAAATCTGAACAACCAAGTTACTACTGTACTTATGTTAGTCGGAGTCACCTAGTGCAG | 20700 fluorescence intensity (a.u.) |
| GGAACATGTATGCACCGAACCTGGTGCATGTCCACGTTCACGGAGTCACCTAGTGCAG | 3740 fluorescence intensity (a.u.) |
| CCCTACGTGCACACATCCAGCTCCATTATATAGCCATTTTCGGAGTCACCTAGTGCAG | 54800 fluorescence intensity (a.u.) |
| AAGATAAATGGTTAAACCTTATATGTGAAACCAGAGAAAACGGAGTCACCTAGTGCAG | 21100 fluorescence intensity (a.u.) |
| AGTGCTTTATTTTGCTGATTCATTGTTAAAATTGCCTCTACGGAGTCACCTAGTGCAG | 5500 fluorescence intensity (a.u.) |
| TTTTAATTCAAATGCCACCTAAGCGCCACGTCAACCCTATCGGAGTCACCTAGTGCAG | 23500 fluorescence intensity (a.u.) |
| GGAGCTGAGGAGGGACAGCGAGCCAGCGAGGGAGGTGGGGCGGAGTCACCTAGTGCAG | 3160 fluorescence intensity (a.u.) |
| AGCTTCGGTTTTCTTACTCAGCACAACGGGGTGGTGGCGCCGGAGTCACCTAGTGCAG | 5360 fluorescence intensity (a.u.) |
| AACTATAGATCCAAGTGAGGAAGCTATATTCCCAAATTTTCGGAGTCACCTAGTGCAG | 46000 fluorescence intensity (a.u.) |
| CAAAAGTTTTGACGTGTCACATCGGATATACGGACACACACGGAGTCACCTAGTGCAG | 10800 fluorescence intensity (a.u.) |
| TGTCATAAATTGTACCGACATGATACACATGTCCGATACTCGGAGTCACCTAGTGCAG | 39400 fluorescence intensity (a.u.) |
| AATCATCCGCCCCAGGCCCCAGCCACGTCGTCCAGATCGCCGGAGTCACCTAGTGCAG | 6410 fluorescence intensity (a.u.) |
| CAAACTGCAACTCCAATATCACATTTTCTTTCTCTTTTCCCGGAGTCACCTAGTGCAG | 19700 fluorescence intensity (a.u.) |
| GAGAGAAGATAGTAGTGGTAGTAGTAGCTGAGCTGTGTCACGGAGTCACCTAGTGCAG | 3360 fluorescence intensity (a.u.) |
| GAGGCCGGGGTCGGGGCGAGCGAGGCGAGAGGGGAGGAGGCGGAGTCACCTAGTGCAG | 4480 fluorescence intensity (a.u.) |
| CTCATAGTCATAGTTACTGATTTGTTTGCTCATAGTCATACGGAGTCACCTAGTGCAG | 22700 fluorescence intensity (a.u.) |
| GTACGCGAGCATCCCGGCGTTGTCGAGGCGCTCCAGGACGCGGAGTCACCTAGTGCAG | 40200 fluorescence intensity (a.u.) |
| CGCGTCCGCAGTGTCCCACTCCCGCCACTCCTTCCACCCCCGGAGTCACCTAGTGCAG | 3780 fluorescence intensity (a.u.) |
| CGTAGGCTCGTCGCGGCCACGTACGCCATCCCGAGCTCGGCGGAGTCACCTAGTGCAG | 6280 fluorescence intensity (a.u.) |
| GTGAGACTGGCGAGGCCCTTCTTGCGTGGCGCTGCAAGCTCGGAGTCACCTAGTGCAG | 7600 fluorescence intensity (a.u.) |

| Sequence | binding signal |
| --- | --- |
| CAAATGCCACCTAAGCGCCACGTCAACCCCATAGACTAGGCGGAGTCACCTAGTGCAG | 34200 fluorescence intensity (a.u.) |
| TTTATCAAAGCGTCATATATCAATGACCAGAGGTACAACACGGAGTCACCTAGTGCAG | 3940 fluorescence intensity (a.u.) |
| GAAGCTGTCATCGCTGATGCGGCGAAGAGATCATCATCACCGGAGTCACCTAGTGCAG | 4450 fluorescence intensity (a.u.) |
| CATTTTGTACTTTGACAAGTATTTAATATTTGCCAGTAGTCGGAGTCACCTAGTGCAG | 65100 fluorescence intensity (a.u.) |
| GACACAAACAAAATCGAGAAGATGGCATACCTACCATACACGGAGTCACCTAGTGCAG | 22800 fluorescence intensity (a.u.) |
| TTGAAACTGTGCATGCGCATCACCTTCATGCCCAAAATTTCGGAGTCACCTAGTGCAG | 3160 fluorescence intensity (a.u.) |
| TAAATTTCAAATTCGTGCCACATAGGTCCTTTTCCTCACACGGAGTCACCTAGTGCAG | 4670 fluorescence intensity (a.u.) |
| TATCCAAAATTTCATCCAACTCTTGTGGGAGAAACGGACACGGAGTCACCTAGTGCAG | 39500 fluorescence intensity (a.u.) |
| TTTTGCTTAGCTGTTCTGTAATTGTCGATTTGAATTGGATCGGAGTCACCTAGTGCAG | 3500 fluorescence intensity (a.u.) |
| CTCGATACAGAGTGAGCGGGGTATGGCAATGACGAGCTATCGGAGTCACCTAGTGCAG | 3160 fluorescence intensity (a.u.) |
| GTTTTATGGTTGGAGGTCATGAATCATACTCGTGTCATAGCGGAGTCACCTAGTGCAG | 7410 fluorescence intensity (a.u.) |
| ACCTCCCACACCTGTGTCGATCCAGGCAGGCCGAGCGCGACGGAGTCACCTAGTGCAG | 43400 fluorescence intensity (a.u.) |
| AATATGGATTATTACCAAGAATTTATCCGTTGTTTTGCTACGGAGTCACCTAGTGCAG | 40700 fluorescence intensity (a.u.) |
| CATTTGTTTTATTTTAGCATTTGTCACTTACATGTGGGACCGGAGTCACCTAGTGCAG | 3180 fluorescence intensity (a.u.) |
| ATTTGGGCGGCAAGCTGACGTGGCACACGGCGTCATGACTCGGAGTCACCTAGTGCAG | 18100 fluorescence intensity (a.u.) |
| ACAAACGAACAAGACATGAAGCCGATGAGTCCAGCAGAGCCGGAGTCACCTAGTGCAG | 3170 fluorescence intensity (a.u.) |
| TTGGATGTTTGCCGTGGACAAGTGCTAACTGTCAAAACCCCGGAGTCACCTAGTGCAG | 34900 fluorescence intensity (a.u.) |
| TGTGCTCAGCCTTAATTAATTAATCGAGCGAGTCATAAGCCGGAGTCACCTAGTGCAG | 3460 fluorescence intensity (a.u.) |
| GTTATAAGACGTTTTGATTTTAGTCAAAGTCAAACTATTCCGGAGTCACCTAGTGCAG | 32600 fluorescence intensity (a.u.) |
| TCGAAAACTTTTCAGCCACGTGATGTTGGCAATCGCTGTTCGGAGTCACCTAGTGCAG | 7190 fluorescence intensity (a.u.) |
| TTCTCTCCGTCTTCCTCCAGCACTGAATTTGTCGCTGGCGCGGAGTCACCTAGTGCAG | 64900 fluorescence intensity (a.u.) |
| AACCCCAGAAACCAGAGGCGGGCTGGTTGATCCATTCTTTCGGAGTCACCTAGTGCAG | 45000 fluorescence intensity (a.u.) |
